# Laboratory results as given in ChEMBL document CHEMBL3988442, “University of Dundee, Small-Polar-MMV Screening Library” (2021).
# The whole screen tested about 66,000 compounds, of which about 960 (1.5%) showed an effect of 50% or more. This excerpt belongs to a sample that is enriched for strong results.
# Tested on: Trypanosoma brucei
# Test: Trypanosoma brucei 72 hour study
# Assay type: functional, organism-based
# Parameters: scale not given: in the data most compounds retested in dose-response had high values
smiles,measurement,setting,value
CC(C)c1n[nH]c(C2CN(C(=O)c3ccnc(C4CC4)n3)CCO2)n1 (centres undefined),Percent Effect,10 µM,-44.45%
Cc1nc2c(cc1C(=O)O)CCN(Cc1ccsc1)CC2.O=C(O)C(F)(F)F.O=C(O)C(F)(F)F,Percent Effect,"30.3 µM, […]",-6.304%
Cc1ncc(CN2CCOC(c3ccc(-c4cc[nH]n4)cn3)C2)s1 (centres undefined),Percent Effect,"30.3 µM, […]",-10.46%
Cc1ncc(CN2CCOC(c3ccc(-c4ccccc4F)cn3)C2)s1 (centres undefined),Percent Effect,"30.3 µM, […]",93.67%
Cc1ncc(CN2CCOC(c3ccc(-c4cnn(C)c4)cn3)C2)s1 (centres undefined),Percent Effect,"30.3 µM, […]",-5.677%
O=C(NC[C@]12COC[C@H]1CN(Cc1nccs1)C2)c1ccsc1.O=C(O)C(F)(F)F,Percent Effect,"30 µM, 30.03 µM",-41.51%
CN(C)CCN1CCN(Cc2cccc(C#N)c2)Cc2cccnc21.O=C(O)C(F)(F)F.O=C(O)C(F)(F)F.O=C(O)C(F)(F)F,Percent Effect,"30.3 µM, […]",-65.33%
CN1C(=O)[C@H]2CC[C@@H]1CN(S(=O)(=O)c1ccc(Cl)cc1Cl)C2,Percent Effect,"30 µM, 30.03 µM",13.71%
Cn1cc(C2CCCN2Cc2csc(C(C)(C)C)n2)cn1 (centres undefined),Percent Effect,"30 µM, 30.03 µM",87.76%
CC(C)c1nc(CN2CCCC2c2cnn(C)c2)cs1 (centres undefined),Percent Effect,10 µM,-7.544%
Cn1cc(C2CCCN2Cc2csc(-c3ccccc3)n2)cn1 (centres undefined),Percent Effect,10 µM,-15.89%
COCCn1c(=O)n(C)c(=O)c2ccc(C3CCN(C(C)=O)CC3)nc21,Percent Effect,"30.3 µM, […]",24.28%
Cl.OC[C@H]1CC[C@]2(CC1)CN(Cc1ccsc1)Cc1ccccc1O2,Percent Effect,"30.3 µM, […]",39.16%
CC(C)c1nccc(CN2CCC(O)(CN3CCCCC3)C2)n1 (centres undefined),Percent Effect,"30 µM, 30.03 µM",67.93%
CC(C)c1nccc(CN2CCCC(O)(CN3CCCC3)C2)n1 (centres undefined),Percent Effect,"30 µM, 30.03 µM",17.13%
CC(C)c1nccc(CN2CCCC(O)(CN(C)C)C2)n1 (centres undefined),Percent Effect,"30 µM, 30.03 µM",-2.317%
CCCSc1ncc(CN(C)CCN2CCCCC2)cn1.O=C(O)CC(O)(CC(=O)O)C(=O)O,Percent Effect,"30.3 µM, […]",2.471%
Cc1cccc(Nc2cc(C3CCCN(CC(N)=O)C3)ccn2)n1.O=CO.O=CO (centres undefined),Percent Effect,"30.3 µM, […]",-0.9423%
CCOc1ccccc1N1CCN(CC2(O)CCCNC2)CC1 (centres undefined),Percent Effect,"30 µM, 30.03 µM",-24.1%
Cc1ccccc1N1CCCN(CC2(O)CCCNC2)CC1 (centres undefined),Percent Effect,"30 µM, 30.03 µM",24.63%
Cc1ccc(C)c(N2CCN(CC3(O)CCNC3)CC2)c1 (centres undefined),Percent Effect,"30 µM, 30.03 µM",106.8%
Cn1cccc1C(=O)N1CCC2(CC1)CN(c1ccsc1)C(=O)CO2,Percent Effect,"30.3 µM, […]",-133.6%
COc1ccc(CN2CCO[C@H]3[C@H](OCCN4CCCC4)CC[C@@H]32)cc1.O=C(O)C(F)(F)F.O=C(O)C(F)(F)F,Percent Effect,"30.3 µM, […]",-2.76%
COc1ccc(CN2CCc3c(nc(-c4ccccn4)[nH]c3=O)C2)cc1,Percent Effect,"30.3 µM, […]",100.8%
O=c1[nH]c(-c2ccccn2)nc2c1CCN(S(=O)(=O)N1CCCC1)C2,Percent Effect,"30.3 µM, […]",16.13%
Cc1ncc(CN2CCc3c(nc(-c4ccccn4)[nH]c3=O)C2)n1C,Percent Effect,"30.3 µM, […]",9.769%
Cn1cc(CN2CCc3c(nc(-c4ccccn4)[nH]c3=O)C2)cn1,Percent Effect,"30 µM, 30.03 µM",19.69%
COc1ccccc1CN1CCc2c(nc(-c3ccccn3)[nH]c2=O)C1,Percent Effect,"30.3 µM, […]",100.6%
Cc1nn(C)cc1CN1CCc2c(nc(-c3ccccn3)[nH]c2=O)C1,Percent Effect,"30.3 µM, […]",3.808%
Cn1cccc1CN1CCc2c(nc(-c3ccccn3)[nH]c2=O)C1,Percent Effect,"30.3 µM, […]",100.6%
O=c1[nH]c(-c2ccccn2)nc2c1CCN(Cc1cccc(O)c1)C2,Percent Effect,"30.3 µM, […]",-1.061%
CCn1ncc(CN2CCc3c(nc(-c4cccnc4)[nH]c3=O)C2)c1C,Percent Effect,"30 µM, 30.03 µM",24.52%
CCN(CC)CC1CN(CCc2ccccc2)Cc2nccn2C1.O=C(O)C(F)(F)F.O=C(O)C(F)(F)F (centres undefined),Percent Effect,"30 µM, 30.03 µM",-28.98%
CC(C)c1nn(C)c(N(C)C)c1CNCCC(=O)NC1CCCCC1,Percent Effect,"30.3 µM, […]",-9.322%
Cc1cccc(CN2C(=O)CCC23CCN(Cc2cccn2C)CC3)n1.O=C(O)C(F)(F)F.O=C(O)C(F)(F)F,Percent Effect,"30.3 µM, […]",-13.68%
Cl.O=C(CCC1CCCC1)NCCn1nc(C2CCNC2)c2cccnc21 (centres undefined),Percent Effect,"30 µM, 30.03 µM",11.21%
CN(C)c1ncc(-c2ccc(C(N)=O)cc2)c(C2CCNC2)n1.Cl (centres undefined),Percent Effect,"30.3 µM, […]",3.717%
C[C@@H]1CN(C2CCCCC2)CC[C@@]1(O)C1CCOCC1,Percent Effect,"30 µM, 30.03 µM",-20.03%
CCOCCNc1nc(-c2ccncc2)nc2c1CCNCC2,Percent Effect,"30.3 µM, […]",-307.1%
c1cc(-c2nc3c(c(NCCn4ccnn4)n2)CCNCC3)ccn1,Percent Effect,"30 µM, 30.03 µM",-15.86%
O=C(Nc1cccc(F)c1)NC1CCN(Cc2ccncc2)CC1,Percent Effect,"30.3 µM, […]",-25.17%
CC(Nc1nc(-c2ccncc2)nc2c1CCNC2)c1ccccc1 (centres undefined),Percent Effect,"30 µM, 30.03 µM",-57.19%
Cl.NC1CCc2nc(-c3ccncc3)nc(Nc3cccc(F)c3)c2C1 (centres undefined),Percent Effect,"30.3 µM, […]",99.62%
CS(=O)(=O)NCc1ncn2c1CN(Cc1cccs1)CCC2.O=C(O)C(F)(F)F.O=C(O)C(F)(F)F,Percent Effect,"30 µM, 30.03 µM",32.32%
Cc1c(C(=O)NCCC(=O)N2CCOCC2)sc2ccc(F)cc12,Percent Effect,"30 µM, 30.03 µM",-29.66%
CN1C[C@]2(CC[C@@H](C(=O)O)CC2)Oc2ccccc2C1=O,Percent Effect,"30.3 µM, […]",-13.61%
C[C@@H]1CN(C(=O)c2cccs2)C[C@]12CCN(CCN(C)C)C2=O.O=C(O)C(F)(F)F,Percent Effect,"30.3 µM, […]",-25.2%
c1nc2n(c1CN1CCOCC1)CCN(C1CCOC1)CC2 (centres undefined),Percent Effect,"30 µM, 30.03 µM",-183.8%
c1nc2n(c1CN1CCCC1)CCN(C1CCOCC1)CC2,Percent Effect,"30 µM, 30.03 µM",51.58%
O=C(O)C(F)(F)F.O=C(O)C(F)(F)F.c1nc2n(c1CN1CCCCC1)CCN(C1CCOC1)CC2 (centres undefined),Percent Effect,"30 µM, 30.03 µM",-102.4%
Cl.O=C(NCCO)C1(Cc2ccccc2-c2cccnc2)CCOCC1,Percent Effect,"30.3 µM, […]",-4.855%
COC1COC2(CCN(Cc3ccc4c(c3)OCO4)CC2)C1.O=C(O)C(F)(F)F (centres undefined),Percent Effect,"30.3 µM, […]",-15.29%
Br.Cc1ncc(C(=O)N2CCOC(C(=O)N3CCCCCC3)C2)c(C)n1 (centres undefined),Percent Effect,"30.3 µM, […]",-22.96%
O=C(NCCCN1CCCC1=O)c1ccc(-n2ccc3ccccc32)s1,Percent Effect,"30 µM, 30.03 µM",23.58%
O=C(NCCCN1CCCCC1)c1ccc(-n2ccc3ccccc32)s1,Percent Effect,"30 µM, 30.03 µM",80.76%
O=C(NCCCN1CCOCC1)c1ccc(-n2ccc3ccccc32)s1,Percent Effect,"30 µM, 30.03 µM",-4.421%
O=C(NCCN1CCOCC1)c1ccc(-n2ccc3ccccc32)s1,Percent Effect,"30 µM, 30.03 µM",63.33%
Cn1ccc2c(C(=O)NCCCN3CCCC3)cccc21,Percent Effect,"30 µM, 30.03 µM",-4.832%
CCN(CC)CCNC(=O)c1ccc(-n2ccc3ccccc32)s1,Percent Effect,"30 µM, 30.03 µM",-12.39%
